We go through 35 compounds from publication PMC5540273 (PLoS ONE, 2017).
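Further: KINOMEscan kinase panel screen.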

One assay concerns PFTAIRE2. The following applies: concentration: 1 μM, replicates: in singlicate; n = 1.
For the compound `COC(=O)c1cccc(NC(=O)NCCNc2ccnc(Nc3ccc(F)cc3)n2)c1` [GSK1379883], the “%Inh” value came to 9%.
Still for that read-out and setting: the same measure for `COc1cc2c(Nc3cccc(NC(=O)c4ccccc4)c3)ncnc2cc1OCCCN1CCOCC1` [GSK223810]: 16%; for `O=C(Nc1ccccc1)Nc1ccc(Oc2ccc3nccn3n2)cc1`: 0%; for `Nc1nc(-c2ccccn2)c(-c2ccnc3ccccc23)s1` [GW548057]: 9%.
For the compound `Cc1ccc(O)cc1Nc1cc(C(F)(F)F)nc2ccc(-c3ccncc3)cc12` [GW630823], the “%Inh” value is 34%.
The same measure, in the same setting: the same measure for `Fc1cccc(COc2ccc(Nc3ncnc4sc(-c5ccc[nH]5)cc34)cc2Cl)c1` [GW707818]: 22%.
Still for that read-out and setting: as for `Fc1cccc(COc2ccc(Nc3ncnc4cc[nH]c34)cc2Cl)c1`, the figure is 17%; as for `Nc1nc(-c2ccc3c(N)n[nH]c3c2)cc(N2CCC[C@@H](C(=O)Nc3ccccc3)C2)n1.O=C(O)C(F)(F)F.O=C(O)C(F)(F)F` [GSK2288359], 18%.
The same measure, in the same setting: as for `O=C(CCO)NCCn1ccc2ncnc(Nc3ccc(Oc4cccc(C(F)(F)F)c4)c(Cl)c3)c21`, the figure is 0%.
Take `CNc1nccc(-c2c(-c3ccc(F)cc3)ncn2CCCN2CCOCC2)n1` [SB-222516]: the “%Inh” value came out at 9%.
On to `Cc1ccc(C)c(NC(=O)NCCNc2ccnc(Nc3ccc(F)cc3)n2)c1` [GSK1379878], for which the “%Inh” value is given as 10%.
The same measure, in the same setting: the same measure for `CC(C)(C)c1ccc(-n2cnc3c(N)ncnc32)cc1` [SKF-97263]: 16%; for `CS(=O)(=O)CCNCc1nc(-c2ccc3ncnc(Nc4ccc(OCc5cccc(F)c5)c(Cl)c4)c3c2)cs1.Cl` [GW583340]: 12%; for `CCCc1ccc(S(=O)(=O)NC2CCN(c3ccnc(Nc4ccc(OC)cc4)n3)C2)cc1` (stereo not drawn) [GSK1379737]: 5%.
On the same count and under the same terms, the same measure for `FC(F)(F)c1ccc(-c2nn3ncccc3c2-c2ccnc(Nc3cccc(C(F)(F)F)c3)n2)cc1` [GW828205]: 0%.
The same measure, in the same setting: as for `Cc1cccc(-c2nc(Nc3ccc4[nH]nnc4c3)c3ccccc3n2)n1` [GW867587], the figure is 0%; as for `O=C(Nc1ccccc1F)NC1CCN(c2ccnc(Nc3ccc(F)cc3)n2)C1` (stereo not drawn) [GSK1379722], 7%.
For `COc1ccc(NC(=O)Nc2ccc(C)c(-c3ccc(C(=O)Nc4ccncc4)cc3)c2)cc1` [GSK1398475], the “%Inh” value was determined as 20%.
The same measure, in the same setting: as for `Clc1ccc(-c2cc(-c3c[nH]nc3-c3ccccn3)ccn2)cc1` [GW681251], the figure is 1%.
`Clc1cc(Nc2ncnc3cc[nH]c23)ccc1OCc1ccccn1`: the “%Inh” value was determined as 5%.
Regarding `CNc1nccc(-c2c(-c3ccc(F)cc3)ncn2C2CCN(C)CC2)n1` [SB-222903], the “%Inh” value was 0%.
As for `c1ccc(-c2ccc3c(-c4ccnc(Nc5ccc6c(c5)OCCO6)n4)cnn3n2)cc1` [GW818941], the “%Inh” value was determined as 5%.

The next assay has as its system T1, PFTK1.
T1 construct: gene CDK14
The conditions noted are these: concentration: 1 μM, replicates: in singlicate; n = 1.
As for `CCC(CC)(CC)n1cnc2c(N)ncnc21` [SKF-97620], the “%Inh” value was 0%.
In the case of `Cc1ccc(NC(=O)c2cccc(C#N)c2)cc1-c1ccc(C(=O)Nc2ccncc2)cc1` [GSK1398463], the “%Inh” value is given as 27%.
For `CSc1nn2c(=O)cc(N3CCOCC3)nc2n1Cc1cccc(Cl)c1Cl` [GSK2347225], the “%Inh” value came out at 20%.
Still for that read-out and setting: the same measure for `FC(F)(F)c1cc(Nc2nccc(-c3c(-c4ccc(Cl)cc4)nn4ncccc34)n2)ccc1Cl` [GW829351]: 0%; for `CC(=O)Nc1n[nH]c2ncc(-c3ccccc3)cc12` [SB-548492]: 12%.
`O=C(Nc1n[nH]c2nc(-c3ccco3)c(Br)cc12)c1ccc(CN2CCCC2)cc1.O=C(O)[C@H](O)[C@@H](O)C(=O)O` [SB-742352]: the “%Inh” value is given as 0%.
Same read-out and setting: as for `O=C(NCCCN1CCCC1=O)c1cnc(NCc2cc(Cl)ccc2Cl)nc1NC1CCNCC1`, the figure is 7%; as for `Nc1nccc2scc(-c3ccc4c(c3)CCN4C(=O)Cc3cc(F)ccc3F)c12` [GSK2587663], 15%.
`CN1CCC(n2cnc(-c3ccc(F)cc3)c2-c2ccnc(NC3CCNCC3)n2)CC1` [SB-229482]: the “%Inh” value is recorded as 0%.
The same measure, in the same setting: as for `Oc1ccc2ncnc(Nc3ccc(OCc4ccccc4)cc3)c2c1` [GI262866], the figure is 29%; as for `COc1ccc(NC(=O)c2ccc(-c3cc(-c4nnc(C)o4)ccc3C)cc2)cc1` [GW595885], 5%.
On the same count and under the same terms, as for `CC(C)N1CCC(n2cnc(-c3ccc(F)cc3)c2-c2ccnc(N)n2)CC1` [SB-223132], the figure is 2%.
For `COc1ccc(Nc2nccc(N3CCC(NC(=O)Nc4ccc5c(c4)OCO5)C3)n2)cc1` (stereo not drawn) [GSK1379745], the “%Inh” value is given as 7%.
Still for that read-out and setting: the same measure for `COC(=O)c1cccc(NC(=O)NCCNc2ccnc(Nc3ccc(F)cc3)n2)c1` [GSK1379883]: 18%.
Still for that read-out and setting: the same measure for `COc1cc2c(Nc3cccc(NC(=O)c4ccccc4)c3)ncnc2cc1OCCCN1CCOCC1` [GSK223810]: 0%; for `O=C(Nc1ccccc1)Nc1ccc(Oc2ccc3nccn3n2)cc1`: 0%.
Still for that read-out and setting: the same measure for `Nc1nc(-c2ccccn2)c(-c2ccnc3ccccc23)s1` [GW548057]: 29%; for `Cc1ccc(O)cc1Nc1cc(C(F)(F)F)nc2ccc(-c3ccncc3)cc12` [GW630823]: 5%; for `Fc1cccc(COc2ccc(Nc3ncnc4sc(-c5ccc[nH]5)cc34)cc2Cl)c1` [GW707818]: 23%.
Turning to `Fc1cccc(COc2ccc(Nc3ncnc4cc[nH]c34)cc2Cl)c1`, the “%Inh” value is 12%.
Still for that read-out and setting: as for `Nc1nc(-c2ccc3c(N)n[nH]c3c2)cc(N2CCC[C@@H](C(=O)Nc3ccccc3)C2)n1.O=C(O)C(F)(F)F.O=C(O)C(F)(F)F` [GSK2288359], the figure is 16%; as for `O=C(CCO)NCCn1ccc2ncnc(Nc3ccc(Oc4cccc(C(F)(F)F)c4)c(Cl)c3)c21`, 19%.
For the compound `CNc1nccc(-c2c(-c3ccc(F)cc3)ncn2CCCN2CCOCC2)n1` [SB-222516], the “%Inh” value was 0%.
Consider `Cc1ccc(C)c(NC(=O)NCCNc2ccnc(Nc3ccc(F)cc3)n2)c1` [GSK1379878], for which the “%Inh” value worked out at 0%.
Same read-out and setting: as for `CC(C)(C)c1ccc(-n2cnc3c(N)ncnc32)cc1` [SKF-97263], the figure is 32%.
Still for that read-out and setting: as for `CS(=O)(=O)CCNCc1nc(-c2ccc3ncnc(Nc4ccc(OCc5cccc(F)c5)c(Cl)c4)c3c2)cs1.Cl` [GW583340], the figure is 16%; as for `CCCc1ccc(S(=O)(=O)NC2CCN(c3ccnc(Nc4ccc(OC)cc4)n3)C2)cc1` (stereo not drawn) [GSK1379737], 0%; as for `FC(F)(F)c1ccc(-c2nn3ncccc3c2-c2ccnc(Nc3cccc(C(F)(F)F)c3)n2)cc1` [GW828205], 48%.
On the same count and under the same terms, as for `Cc1cccc(-c2nc(Nc3ccc4[nH]nnc4c3)c3ccccc3n2)n1` [GW867587], the figure is 0%; as for `O=C(Nc1ccccc1F)NC1CCN(c2ccnc(Nc3ccc(F)cc3)n2)C1` (stereo not drawn) [GSK1379722], 14%; as for `COc1ccc(NC(=O)Nc2ccc(C)c(-c3ccc(C(=O)Nc4ccncc4)cc3)c2)cc1` [GSK1398475], 24%.
`Clc1ccc(-c2cc(-c3c[nH]nc3-c3ccccn3)ccn2)cc1` [GW681251]: the “%Inh” value is 0%.
Still for that read-out and setting: the same measure for `Clc1cc(Nc2ncnc3cc[nH]c23)ccc1OCc1ccccn1`: 10%.
Still for that read-out and setting: as for `CNc1nccc(-c2c(-c3ccc(F)cc3)ncn2C2CCN(C)CC2)n1` [SB-222903], the figure is 0%.
Still for that read-out and setting: as for `c1ccc(-c2ccc3c(-c4ccnc(Nc5ccc6c(c5)OCCO6)n4)cnn3n2)cc1` [GW818941], the figure is 19%.
